Screens: PubChem BioAssay, National Center for Advancing Translational Sciences (NCATS)
BAZ2B inh – qHTS Assay for Inhibitors of BAZ2B | Bromodomain adjacent to zinc finger domain protein 2B (Homo sapiens), Q9UIF8 | AlphaScreen BAZ2B-H3K14Ac peptide displacement | Potency, µM (titrated, usually from 114 µM), without a hit: at the top dose activity change, negative = inhibition, hits mostly inhibitors | 4.4% of 360,000 active; note: % is set by controls: 0 for no effect and ±100 for the full control effect; nearly all actives have a fitted effect of over 60% in size
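Inhibition is scored as reduced AlphaScreen emission. The BAZ2B/b-H3(5-23)K14Ac complex (50 nM each) in PBS pH 7.4, 0.01% Tween-20 meets compound (up to 110 uM) for 30 min at RT before bead addition.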
HP1b chromo inh – HTS for Inhibitors of HP1-beta Chromodomain Interactions with Methylated Histone Tails. Chromobox protein homolog 1 (Homo sapiens), P83916. AlphaScreen HP1-beta / biotin-H3K9me3 peptide binding. Potency, µM (series often up to 114 µM), without a hit: top-dose activity change, negative = inhibition, hits mostly inhibitors. 0.56% of 390,000 active; note: nearly all actives have a fitted effect of over 70% in size
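Compound inhibition of the preformed complex between 50 nM HP1-beta and 50 nM biotinylated H3K9me3 peptide was read by AlphaScreen. Buffer was PBS pH 7.4 with 0.01% Tween-20. Incubations ran 30 min at room temperature, with 10 ug/mL donor/acceptor beads.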
PLK1 PBD inh – qHTS for Inhibitors of PLK1-PDB (polo-like kinase 1 - polo-box domain): Primary Screen | Potency, µM, for the others: max response, negative = inhibition, most hits filed as inhibitors | AID 720504, 2013 | 2.8% of 360,000 active | Plk1 PBD binding of FITC phosphopeptide, fluorescence polarization | Serine/threonine-protein kinase PLK1 (Homo sapiens), P53350; note: series mostly up to about 57 µM; % is set by controls: 0 for no effect and ±100 for the full control effect; nearly all actives have a fitted effect of over 65% in size
G9a block – qHTS Assay for Inhibitors of Histone Lysine Methyltransferase G9a | Histone-lysine N-methyltransferase EHMT2 (Homo sapiens), Q96KQ7 | G9a H3K9 monomethylation, AlphaScreen, 2 h | Potency, µM (top dose mostly 102 µM), inactives show at the top dose activity, negative = inhibition, hits mostly inhibitors | 8.8% of 350,000 active | AID 504332, 2011; note: % is set by controls: 0 for no effect and ±100 for the full control effect; nearly all actives have a fitted effect of over 75% in size
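Compounds were preincubated with 20 nM G9a for 15 min, after which biotinylated H3K9 peptide (500 nM) and SAM (20 uM) started a 2 h room-temperature reaction. Monomethylated product was quantified by antibody-based AlphaScreen chemiluminescence.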
JMJD2A Tudor – qHTS Assay for Inhibitors of JMJD2A-Tudor Domain; AlphaScreen JMJD2A-Tudor / H3K4me3 peptide binding; Potency, µM (doses to about 114 µM), for inactives: top-dose activity change, negative = inhibition, most hits filed as inhibitors; AID 504339, 2011; 4.4% of 390,000 active; Lysine-specific demethylase 4A (Homo sapiens), O75164; note: % is set by controls: 0 for no effect and ±100 for the full control effect; nearly all actives have a fitted effect of over 50% in size
ALOX12 inh – Primary qHTS assay for inhibitors of human arachidonate 12S-lipoxygenase (ALOX12): Round 2 | purified 12hLO, xylenol orange hydroperoxide absorbance | Potency, µM (titrated, usually from 108 µM), without a hit: at the highest dose activity change, negative = inhibition, hits mostly inhibitors | 1.1% of 580,000 active | AID 1671190, 2021; note: % is set by controls: 0 for no effect and ±100 for the full control effect
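Purified human 12hLO (150 nM final) in 25 mM Hepes, 0.01% Triton X-100, pH 7.0 was preincubated 15 min at room temperature with compound. Then 40 uM arachidonic acid was added, 30 min. Hydroperoxide was read by Fe-XO absorbance ratio 573/405 nm.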
Numbers without * were called inactive; ? = inconclusive; . = no result shown; [ ] = remark or other dose. Rows were chosen to be rich in hits. Some 9% of all compounds tested hit in one or more screens of this group. Calls come from the whole dose curve; as a rule, active = well fitted curve in the direction sought with a large enough effect; inconclusive = small, poorly fitted or top-dose-only effect, or another doubt; inactive = no such curve, though single readings can be large; an effect the other way counts as inactive or inconclusive. Potency is the fitted concentration of half-maximal effect.

SMILES | BAZ2B inh | HP1b chromo inh | PLK1 PBD inh | G9a block | JMJD2A Tudor | ALOX12 inh
CCN(CC)c1ccc(/C=C(\C#N)c2ccccn2)cc1 | -6% | 23% | -7% | 21%[59 µM] | 13% | .
O=S(=O)(/C(=C/c1ccc(C(F)(F)F)cc1)c1nc2ccccc2[nH]1)c1ccccc1 | -30% | -12% | 0% | 6%[59 µM] | 79µM* | 3%
CC[C@H]1C=C[C@@H](C(C(=O)OC)C(=O)OC)CN1C(C)=O | . | 43% | 27µM* | . | ? | 0%
c1ccc(-c2nnc(-c3ccco3)o2)cc1 | -5% | 20% | -1% | -30%[12.7 µM] | 15% | 32%
COc1ccc(NC(=O)c2c(NCc3ccc(C)o3)sc3c2CCC(C)C3)cc1 (configuration not stated) | -34% | -19% | . | 8.9µM* | 45µM* | 3%
COc1ccc(C)cc1NC(=O)Cn1ccn2nc3c(c2c1=O)CCCC3 | . | . | . | . | . | 29%
NC(=S)Nc1ccc(S(=O)(=O)c2ccc(NC(N)=S)cc2)cc1 | -32% | -13% | -2% | ? | -7% | 40µM*
CS(=O)(=O)Oc1ccc(Br)c2cccnc12 | 3% | 29% | 0% | 14%[0.501 µM] | -1% | -9%
O=C(Nc1ccc(O)cc1)c1ccc2c(c1)C(=O)N(Cc1ccccc1)C2=O | -16% | 14% | -4% | -9% | -7% | -3%
Cc1cc2cc(CCNC(=O)C(=O)c3c[nH]c4ccccc34)c(=O)[nH]c2cc1C | . | 20% | -5% | -33% | -23% | -10%
Cc1ccccc1OCCC(=O)Nc1cc(S(=O)(=O)N2CCCCC2)ccc1N1CCN(C)CC1 | . | 2% | -3% | . | -28% | -23%
O=C(O)c1cc(Br)ccc1NN=C1CCCCC1 | -36% | -8% | -16% | 2.8µM* | -27% | ?
CN(Cc1cc(Cl)cc(Cl)c1O)Cc1c(O)ccc2ccccc12 | . | -7%[57 µM] | -7% | . | ? | ?
Cc1ccc(CSc2ccc(S(=O)(=O)N3CCCC3)cn2)cc1 | 67% | 165% | -15% | 7%[12.7 µM] | 77% | 17%
CC(=O)Oc1ccc(C(=O)[C@H]2[C@H]3C(=O)N(c4cccc5ccccc45)C(=O)[C@H]3[C@@H]3C=CC=NN32)cc1 | ? | -20% | 42µM* | ? | ? | -16%
CCN(CC(=O)NCc1ccc(F)cc1)C(=O)CN1CCN(c2ccc(OC)cc2)CC1 | 18µM* | 18µM* | 2% | 7.9µM* | 0.89µM* | -21%
NC(=S)NNC(=O)C12CC3CC(CC(C3)C1)C2 | -32% | 9% | 27µM* | ? | -9% | -4%
C=CCN(CC=C)C(=O)CN1C(=O)NC(Cc2c[nH]c3ccccc23)C1=O (configuration not stated) | 1% | -21% | 0% | 27% | -1% | 4%
CN1CCCN(C(=O)c2ccc(Cl)cc2)c2ccccc21 | . | . | . | . | . | 32µM*
CCCCn1cnc2cc(NCc3ccncc3)ccc21 | -11% | 8% | 2% | ? | ? | 20%
O=C(/N=C1\NC(=O)C(F)(C(F)(F)F)S1)NC1CCCCC1 (configuration not stated) | -28% | ? | 13µM* | 3.2µM* | 50µM* | 10µM*
N#Cc1ccc2c(c1)NC(=O)C1CCCN21 (configuration not stated) | -29% | 23% | -19% | 14µM* | -10% | ?
C#CCOCCOCCOCCNc1nc(N2CCN(C(=O)C([C@@H](C)O)n3cc([C@@H](N)CCCCN)nn3)CC2)nc(N2CCN(C(=O)[C@H](CCC(=O)O)n3cc([C@@H](N)[C@H](C)CC)nn3)CC2)n1 (some centres not stated) | . | 18% | 3% | . | 89µM* | ?
